Source: PubChem BioAssay
An excerpt weighted towards active compounds, which were near 0.98% of everything screened.
Yp Topo-I inh: Yersinia pestis topoisomerase I inhibitors, primary screen, biochemical, cleavage product accumulation, plate reader, single point; DNA topoisomerase I (Yersinia pestis CO92); Y. pestis Topo-I cleavage product accumulation; activity, % at 10 µM; 360,000 compounds, 0.064% hits; in the data active means activity above about 50%, passing the limit was not always enough; inconclusive means no clear call, values can overlap the other calls
PfHsp40 yeast: rescue of yeast from PfHsp40 toxicity, primary screen, S. cerevisiae, ATP luminescence; growth rescue, % at 12.5 µM; S. cerevisiae expressing PfHsp40, growth rescue; AID 504582, 2011; 340,000 compounds, 0.68% hits; in the data active means growth rescue above about 28%, passing the limit was not always enough; inconclusive means no clear call, values can overlap the other calls;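 further: yeast W303a lacking pdr1 and pdr3 grown in galactose medium; growth measured after three days at 30 °C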
Rv3671c protease: Rv3671c serine protease inhibitors, primary screen, biochemical, fluorescence polarization, M. tuberculosis H37Rv. P9WHR9. inhibition, % at 5.96 µM. 320,000 compounds, 0.048% hits; in the data active means inhibition above about 38%;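 further: extracellular domain of Rv3671c used as enzyme; 0% = enzyme with DMSO and 100% = no enzyme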
Target sequence (P9WHR9 whole entry, looked up, the tested form may be a part): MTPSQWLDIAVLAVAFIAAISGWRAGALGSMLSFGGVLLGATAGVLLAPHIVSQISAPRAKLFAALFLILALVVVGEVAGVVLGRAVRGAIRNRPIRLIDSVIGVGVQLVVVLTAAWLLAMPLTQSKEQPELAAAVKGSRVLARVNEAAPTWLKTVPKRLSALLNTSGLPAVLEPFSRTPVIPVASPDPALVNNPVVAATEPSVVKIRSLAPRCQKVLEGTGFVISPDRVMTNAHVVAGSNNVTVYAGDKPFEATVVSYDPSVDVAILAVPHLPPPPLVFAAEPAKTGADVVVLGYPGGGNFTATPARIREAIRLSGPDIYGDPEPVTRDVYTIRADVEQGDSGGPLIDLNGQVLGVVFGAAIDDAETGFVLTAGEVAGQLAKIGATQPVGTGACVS
FadD28 FP inh: inhibitors of FadD28 bisubstrate probe binding, primary screen, biochemical, fluorescence polarization, single point; inhibition, % at 12.5 µM; 360,000 compounds, 0.22% hits; Mycobacterium tuberculosis FadD28 fatty-acid-AMP ligase; AID 588549, 2011; in the data active means inhibition above about 8.5%, passing the limit was not always enough; inconclusive means no clear call, values can overlap the other calls
Mtb betalactam: beta-lactam sensitization of Mtb H37Rv, H37Rv | M. tuberculosis H37Rv growth with meropenem, percent inhibition | inhibition, % at 25 µM | 330,000 compounds, 0.27% hits | AID 434955, 2010; call rule not given here;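 further: growth measured after seven days incubation then overnight dye step; 0% = bacteria only wells and 100% = bacteria with antibiotic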
Mtb UGM inh: M. tuberculosis UGM enzyme inhibitors, primary screen, biochemical, fluorescence polarization, single point; AID 504406, 2011; 320,000 compounds, 0.06% hits; purified UGM, fluorescence polarization probe displacement; inhibition, % at 10 µM; UDP-galactopyranose mutase (Mycobacterium tuberculosis (strain ATCC 25618 / H37Rv)), …; in the data active means inhibition above about 10%, passing the limit was not always enough; inconclusive means no clear call, values can overlap the other calls
Numbers without * were called inactive; ? = inconclusive; / = not tested or not shown.

SMILES	Yp Topo-I inh	PfHsp40 yeast	Rv3671c protease	FadD28 FP inh	Mtb betalactam	Mtb UGM inh
COC(=O)c1cc(=O)nc(NN=Cc2ccc(C)cc2)s1	/	/	/	-2	/	/
CC(C(=O)O)N1C(=O)/C(=C/C=C/c2ccco2)SC1=S (configuration not stated)	-15	9	3	36*	-4	-1
CCN(CC)c1ccc(/C=c2\sc3nnc(-c4ccccc4Cl)n3c2=O)cc1	0	1	-15	19*	4	0
Nc1ccc(S(=O)(=O)c2cc(O)c3ccccc3c2O)cc1	-16	1	/	9.5*	/	/
CCOC(=O)C1=CCN(S(=O)(=O)c2ccccc2F)C1c1ccc(F)cc1 (configuration not stated)	/	/	/	-1	/	/
O=C(O)c1[nH]c2ccccc2c1C(c1cc(Cl)cc([N+](=O)[O-])c1O)c1c(C(=O)O)[nH]c2ccccc12	-11	?	8	56*	5	8
Cc1cc(C(C)(C)C)cc(S(=O)(=O)Nc2ccc(O)c(C(=O)O)c2)c1C	4	5	-3	-2	/	17*
COc1cc(CNc2ncnc3c2ncn3[C@H]2CN(Cc3ccc(Cl)cc3)C[C@@H](CO)O2)cc(OC)c1OC	12	/	/	-3	/	/
O=C(CCNS(=O)(=O)c1ccccc1)N1CCN(c2ccccc2)CC1	8	54*	-5	0	?	-1
Cc1ccc(S(=O)(=O)N2[C@@H](c3ccc(C(C)(C)C)cc3)C(C(=O)O)=CC[C@H]2c2ccc(Cl)cc2)cc1	32	0	-34	-10	2	/
ON=C1c2ccccc2-c2ccc(Br)cc21	5	5	/	-4	/	/
COCCNc1ncnc2c1ncn2[C@H]1CN(Cc2ccc(-c3ccccc3)cc2)C[C@@H](CO)O1	23	/	/	-3	/	/
Cc1[nH]c2ccccc2c1/C=N/NC(=O)c1cccc(S(=O)(=O)Nc2ccccc2Cl)c1	-16	1	-6	-1	0	3
O=S(=O)(Nc1ccccc1C(F)(F)F)c1ccc(-c2ccccn2)s1	4	28*	/	1	2	-5
C/C(=N\Nc1nc2ccccc2s1)c1ccc(Br)s1	-33	145*	-4	-4	100	0
Oc1c(N=Nc2ccccc2)sc2ccccc12	5	1	-27	-2	36	1
COc1ccc(/C=C/C(=O)N(C)Cc2cccs2)cc1S(=O)(=O)N1CCOCC1	18	-1	8	26*	5	0
O=C(NCc1ccc(OC(F)(F)F)cc1)c1cccc2c1C(=O)c1ccc(N3CCCCC3)cc1S2(=O)=O	-2	0	-9	5	7	20*
Cc1nc(Nc2ccc(Cl)cc2Cl)sc1C(=O)Nc1ccccc1	0	22	-17	-6	95	0
Cc1nc2ccc(C(C(F)(F)F)(C(F)(F)F)C(F)(F)F)cc2[nH]1	-5	241*	2	-2	-3	-1
Cc1cc(C)c(C)c(OCCOCCN2CCN(C)CC2)c1	1	123*	4	1	2	0
COc1ccc(OCCCC(=O)Nc2nc(-c3ccccn3)cs2)cc1	9	-1	2	-6	85	0
CC(C)(C)C(=O)C(Cl)C(=O)Nc1ccccc1 (configuration not stated)	6	275*	2	-1	-2	-2
COc1cc2c3nnc(-c4ccc(F)cc4)c-3cn(Cc3ccc(C)cc3)c2cc1OC	-1	0	3	-1	-5	15*
COc1ccccc1CN(Cc1cc2cc(C)cc(C)c2[nH]c1=O)Cc1nnnn1CC1CCCO1 (configuration not stated)	25	2	3	-3	70	-1
SMILES	Yp Topo-I inh	PfHsp40 yeast	Rv3671c protease	FadD28 FP inh	Mtb betalactam	Mtb UGM inh
O=C(Nc1ncccc1O)c1cccc(S(=O)(=O)N2CCCC2)c1	-4	1	-5	-2	-2	-1
CCCCCC(=O)Nc1cc(S(=O)(=O)N2CCCCC2)ccc1N1CCCCC1	28	3	/	0	/	/
CCCOc1ccc(C(=O)Nc2ccc(S(=O)(=O)N3C[C@@H]4C[C@@H](C3)c3cccc(=O)n3C4)cc2)cc1	67*	0	-12	-4	26	-1
COC(=O)c1ccccc1NC(=O)COC(=O)c1ccccc1N=Nc1ccc(N(C)C)cc1	22	73*	-3	1	7	0
NNC(=O)CN1CCN(c2ncc(C(F)(F)F)cc2Cl)CC1	6	0	3	-4	-3	-2
CCCCN1C(=O)C(CC(=O)NCCN2CCOCC2)CC(C(=O)N(C(C)C)C(C)C)=C1C (configuration not stated)	-1	/	/	-3	/	/
CC(=O)Nc1cccc(NC(=O)NC2CC(=O)N(c3ccc4c(c3)OCCO4)C2)c1 (configuration not stated)	3	/	/	-3	/	/
CCN(CC)c1ncnc2c1ncn2[C@H]1CN(Cc2ccc3c(c2)OCO3)C[C@@H](CO)O1	2	/	/	-3	/	/
CCCc1sc(N/N=C/c2ccccn2)nc1-c1ccc(F)cc1	-6	38*	4	-3	100	1
CCc1cccc2c(C(=O)CN3C(=O)NC4(CCCCCC4)C3=O)c[nH]c12	-17	1	-10	53*	-10	-2
O=C(Nc1nc(-c2ccccn2)cs1)c1ccc(Br)s1	-11	255*	-23	-4	87	0
O=C(O)c1cc(N=Nc2c(O)ccc3ccccc23)cc(C(=O)O)c1	3	-1	/	13*	/	/
O=C(NCCc1ccc(F)cc1)c1cccc2c1C(=O)c1ccc(N3CCC(Cc4ccccc4)CC3)cc1S2(=O)=O	11	0	-23	1	6	11*
COc1cccc(NS(=O)(=O)NC(=O)c2cn(C)c3ccccc23)c1	-10	0	13	-3	8	-2
O=C(O)CN1CCNCCN(CC(=O)O)CCNCC1	1	107*	/	0	/	/
Cc1cccc(C(=O)Nc2scc(-c3ccc(Br)cc3)c2C(=O)O)c1	0	0	-5	-6	16	-3
Cc1ccc2nc(Nc3nc(CSc4nnc(C)s4)cc(=O)[nH]3)nc(C)c2c1	58*	0	6	-2	-2	0
Cc1[nH]n(-c2ccccc2)c(=O)c1C(=O)c1ccccc1	0	1	3	-2	47	1
COc1ccc(Nc2nc(-c3ccc(OC)cc3)cs2)cc1	-11	0	8	-4	2	-1
Cc1cc(C)cc(C(O)c2ncc(-c3ccc(C(F)(F)F)cc3)[nH]2)c1 (configuration not stated)	-8	/	/	-6	/	/
O=C(c1cc(COc2c(F)cccc2F)on1)N(Cc1ccccc1)CC1CC1	64*	1	-12	-6	8	0
